Assay results published in PubChem BioAssay (NCATS).
Results filed as inconclusive are left out. Calls of active or inactive are those of the source. Calls follow the shape of the dose curve; as a rule, active = well fitted inhibition curve with a large enough effect; inconclusive = small, poorly fitted or top-dose-only effect; inactive = no such curve, though single readings can be large or run the other way.

assay: qHTS for Inhibitors of the Aldehyde Dehydrogenase Family (ALDH1A2, ALDH1A3, ALDH2, ALDH3A1) (AID 2061307); details: ALDH inhibition qHTS; series mostly up to 50.3 µM; activity change, negative = inhibition: at the top concentration; also: nearly all actives have a fitted effect of over 50% in size; as to Potency: test system not described further here
% is scaled to controls: 0 for no effect and ±100 for the full control effect; potency is read from the fitted curve at half-maximal effect.

Structure (SMILES) | Potency | activity change, negative = inhibition
O=C(O)c1cccc(COc2cccc([N+](=O)[O-])c2)c1 | 0.269 µM (active) | –
COc1ccc(C(=O)O/N=C(\N)c2ccccn2)cc1 | 0.538 µM (active) | –
O=C(Nc1cccnc1Cl)c1cc(-c2cccc(Cl)c2)on1 | – | -20.9% [at 34.4 µM] (inactive)
O=C(c1ccc(Cl)cc1)c1no[n+]([O-])c1C(=O)c1ccc(Cl)cc1 | 7.98 µM (active) | –
N#CCc1c(Cc2ccc(S(N)(=O)=O)cc2)c(-c2ccccc2)nn1-c1nc(C(=O)O)cs1 | – | -25.6% (inactive)
O=C(Nc1cccnc1)c1nccs1 | – | -0.621% (inactive)
O=C(c1ccc(F)cc1)c1no[n+]([O-])c1C(=O)c1ccc(F)cc1 | 12.7 µM (active) | –
COc1ccc(CC2NCCC3=CC(=O)CCC32)cc1O (stereo not given) | – | 0% (inactive)
CN(C)c1ccc(C(=O)Nc2nnc(C3=COCCO3)o2)cc1 | – | -2% (inactive)
COc1ccc(NC(=O)C2CCN(c3ccc(Sc4ccc(C)cc4)nn3)CC2)cc1 | – | -34.3% [at 34.4 µM] (inactive)
Cn1c(=O)n(C)c2cc(N3CCCC3)c(NC(=O)Nc3ccccc3)cc21 | – | 0% [at 34.4 µM] (inactive)
CS(=O)(=O)c1cccc(-c2csc3ncnc(Sc4nncs4)c23)c1 | – | -7.51% (inactive)
Cc1cc(=O)n2[nH]c(NC(=O)c3ccccc3)nc2n1 | – | -36% (inactive)
O=C(Nc1cccc(C(F)(F)F)c1)c1ccccc1NCc1cccc(C(F)(F)F)c1 | – | 2.71% (inactive)
CCOc1ccc(NC(=O)c2ccc(NC(=O)CN3C(=O)N(C)C4(CCCCC4)C3=O)cc2)cc1 | 7.08 µM (active) | –
CC(=O)Nc1cccc(C(=O)Nc2nc(-c3ccc4c(c3)CCC(=O)N4)cs2)c1 | – | -51.7% [at 34.4 µM] (inactive)
O=C(Nc1cc(S(=O)(=O)N2CCOCC2)ccc1N1CCCCC1)c1cc(-c2ccccn2)nc2ccccc12 | – | -18.7% (inactive)
c1ccc(CCN(Cc2ccccc2)C2CCN(Cc3ccc4c(c3)OCCO4)CC2)cc1 | – | 20.9% (inactive)
COc1ccc(NC(=S)N=Nc2c(O)[nH]c3ccccc23)cc1 | – | -24.8% (inactive)
O=C(CN1CCC(CCc2ccccc2)CC1)Nc1ccccc1 | 15.8 µM (active) | –

Structure (SMILES) | Potency | activity change, negative = inhibition
O=C(NC1CCCc2c1cnn2-c1ccc(OCCOCCOCCNCCc2cn(-c3cc4ccc(O)cc4oc3=O)nn2)cc1)c1ccccn1 (stereo not given) | – | -28.5% (inactive)
Cc1ccc2c(CC(=O)Nc3c(C(=O)c4ccc(F)cc4)oc4ccccc34)coc2c1C | – | -18.1% [at 34.4 µM] (inactive)
O=C(Nc1ncc(Cc2ccccc2F)s1)c1ccn(-c2ccccc2)n1 | – | -26.3% (inactive)
COc1cccc(N2CCN(C(=O)c3ccc4c(c3)N(C)C3CCCCCN3C4=O)CC2)c1 (stereo not given) | – | -29.9% [at 34.4 µM] (inactive)
O=C(Cn1c2ncccc2c(=O)n1-c1ccccc1)Nc1ccc(Cl)cc1C(F)(F)F | – | -28.2% [at 34.4 µM] (inactive)
O=C([C@@H](NS(=O)(=O)c1ccc2[nH]c(=O)ccc2c1)c1ccccc1)N(Cc1ccco1)Cc1cccs1 | – | 7.55% (inactive)
CC(C)(C)NC(=O)c1ccc(NC(=O)c2cn(-c3ccccc3)nc2-c2cccnc2)cc1 | – | -29.1% [at 34.4 µM] (inactive)
CS(=O)(=O)c1cccc(-c2csc3ncnc(NCc4ccccn4)c23)c1 | 14.1 µM (active) | –
Cc1ccc(NC(=O)c2cnc3cc(C)ccn3c2=O)c(C)c1 | – | -50.3% [at 34.4 µM] (inactive)
O=C(O)c1csc(-n2[nH]c(-c3ccc(F)c(F)c3)cc2=O)n1 | – | -26.5% (inactive)
Cc1ccccc1OCC(O)Cn1c(NCc2ccccc2)nc2c1c(=O)n(C)c(=O)n2C (stereo not given) | – | -26.5% (inactive)
O=C(Nc1ccncc1)c1cccs1 | – | -78.7% (inactive)
Nc1c(Cc2ccc(S(N)(=O)=O)cc2)c(-c2ccccc2)nn1-c1nc(C(=O)O)co1 | – | -2.94% (inactive)
N#Cc1cccc(NC(=O)c2cc3c(s2)-c2ccc(Cl)cc2SC3)c1 | – | -43.4% [at 34.4 µM] (inactive)
COc1ccc(CN2CCN(C(=O)c3cc4c(s3)CCC4)CC2)cc1 | – | -6.09% (inactive)
O=C(Nc1ccnc(Cc2ccccc2)c1)c1ccc(-c2cccc([N+](=O)[O-])c2)o1 | 2.01 µM (active) | –
COc1ccc(OC)c(NC(=O)c2cc3cccc(OC)c3oc2=O)c1 | – | -20.3% [at 34.4 µM] (inactive)
Cc1csc(-c2cc(-c3c(Cc4ccc(S(N)(=O)=O)c(F)c4)c(CC4CC4)nn3-c3nc(C(=O)O)cs3)ccc2F)c1 | 12.7 µM (active) | –
Fc1cc(Cn2cnc3ccccc32)ccc1Cl | 11.2 µM (active) | –
O=C1C=CC(=O)N1c1cccc(Br)c1 | 0.0896 µM (active) | –
